Compound activity from PubChem BioAssay.
Hits are enriched below; roughly 2.1% of the tested compounds scored in any of these assays.
FUS yeast rescue – FUS proteinopathy suppression in yeast; S. cerevisiae FUS-expressing, growth rescue, OD600, 24 h; Potency, µM (highest dose often 76.6 µM), actives largely listed as activators; 0.24% of 390,000 active; AID 1347120; also: nearly all actives have a fitted effect of over 55% in size
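Restored growth of FUS-toxic S. cerevisiae, read as 600 nm absorbance after 24 h at 30C in galactose medium (starting OD 0.005). Controls CP55940 and DMSO.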
Abeta rescue – restores growth of yeast expressing A-beta42 peptide; yeast expressing A-beta42, growth rescue, OD600, 48 h; response scale: 0% DMSO, 100% iron-clioquinol control; Potency, µM (titrated, usually from 46.1 µM), actives largely listed as activators; 0.063% of 410,000 active; also: nearly all actives have a fitted effect of over 55% in size
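Yeast A-beta toxicity model in growth medium with pinned compounds, 48 h at 30 C; growth read as absorbance at 600 nm. Normalized to FeCl3/clioquinol equimolar mix (positive) and DMSO (negative).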
aSyn rescue – alpha-synuclein toxicity inhibition in yeast; Yeast expressing alpha-synuclein, growth rescue, BacTiter-Glo, 24 h; Potency, µM (top dose mostly 46.1 µM), most hits filed as activators; 0.14% of 370,000 active; also: nearly all actives have a fitted effect of over 65% in size
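Screening used galactose-induced yeast with toxic alpha-synuclein levels, exposed to compound for 24 hr at 30 deg C. Cell growth, read with BacTiter-Glo luminescence, gave the measured signal.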
TDP-43 yeast inh – inhibitors of TDP-43 toxicity in yeast; TDP-43 expressing yeast growth rescue, BacTiter-Glo, 24 h; Potency, µM (highest dose often 46.1 µM), most hits filed as activators; 1.8% of 410,000 active; AID 652104; also: nearly all actives have a fitted effect of over 50% in size
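Cell-based yeast growth screen: TDP-43 expression induced in galactose, inoculum OD600=0.02 after raffinose pregrowth to mid-log. Read-out BacTiter-Glo luminescence at 24 hr, 30 deg C; inhibition of toxicity seen as signal increase.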
Hits are given with their value; i = inactive; ? = inconclusive; nt = no result given; ! = not active in a repeat; [ ] = remark or other dose. Calls follow the shape of the dose curve; as a rule, active = well fitted curve in the direction sought with a large enough effect; inconclusive = small, poorly fitted or top-dose-only effect, or another doubt; inactive = no such curve, though single readings can be large; an effect the other way counts as inactive or inconclusive.

SMILES	FUS yeast rescue	Abeta rescue	aSyn rescue	TDP-43 yeast inh
C=CCc1cccc(C=NNC(=O)c2ccco2)c1O	i	nt	nt	nt
COC(=O)[C@]12C[C@H](CC(=O)N3CCOCC3)C(=O)N(Cc3cccc4ccccc34)C1=C[C@H](C(C)(C)C)O[C@@H]2C	22µM	nt	nt	nt
CCCCC(=O)NC(c1cccs1)c1cc(Cl)c2cccnc2c1O (stereo not given)	i	?	22µM	i
O=C1CSC(=S)N1c1ccc(F)c(Cl)c1	i	?	i	25µM
O=C(COc1ccccc1Cl)Nc1ccc(N2CCCC2)cc1	i	i	i	i
Cc1ccc(Cc2c(-c3ccco3)nc3c4ccccc4ccn23)cc1	i	i	13µM	i
COc1ccccc1C(=O)N1CCN(c2nc3cc(C)c(C)cc3cc2C#N)CC1	?	i	i	?
Cc1cc(C)c2nc(N3CCCN(C(=O)c4ccco4)CC3)c(C#N)cc2c1	i	i	nt	17.8µM
CCC(Sc1nc2ccsc2c(=O)n1Cc1ccc(C(=O)O)cc1)C(=O)Nc1ccc(Cl)cc1 (stereo not given)	35µM	i	i	i
O=C(C1=C[C@@H]2[C@H]3C(=O)N(c4cccc(Cl)c4)C(=O)[C@H]3[C@@H](C(=O)c3ccc(Cl)cc3)N2C=C1)c1ccccc1	i	i	i	i[0.397 µM]
O=C(OCc1cc(Cl)cc2c1OCOC2)c1cccnc1Cl	i	i	15.8µM	?
CCCCn1c(NC(=O)c2ccccc2)nc2ccccc21	i	i	25µM	?
CC[N+](CC)(CC)CCOc1ccc(/C=C/c2ccccc2)cc1	i	i	i	35µM
C/C(=N\OC(=O)c1ccc(F)cc1)c1sc(-c2ccccc2)nc1C	i	i[9.22 µM]	i	i
O=C(Nc1nc2ccc(F)cc2s1)c1ccccn1	i	?	11.2µM	i
CN(C(=O)c1ccccc1OCc1ccc(Cl)cc1)c1ccccc1	i	i	i	i
C#CC1(O)C2C=C(OC)C(=O)C1C(c1ccccc1)C2C (stereo not given)	i	nt	nt	nt
CC(=O)C1=CCC(c2ccc(Cl)cc2)N(S(=O)(=O)c2ccc(C)cc2)C1 (stereo not given)	?	i	?	35.5µM!
CCOC(=O)[C@H]1[C@H]2COc3ccc(Br)cc3[C@@H]2N2C(=O)c3ccc(F)cc3NC(=O)[C@@]12C	i	i	i	i
O=C(COc1ccccc1C(=O)Nc1cccc([N+](=O)[O-])c1)Nc1ccc(Br)cc1	nt	nt	i	nt
COCCN=C1NN=C(c2cc(C)n(CC3CCCO3)c2C)CS1 (stereo not given)	35.5µM	i	i	i
Cc1ccc(CN=c2c([N+](=O)[O-])nn(-c3cccc(Cl)c3)n2O)cc1	i	?	i	10µM
O=C(O)c1ccc(CN2C(=O)CSC2=S)cc1	i	i	13µM	18µM
Cc1nc(CS(=O)(=O)c2ccccc2)cc(Sc2ccc(Cl)cc2)n1	i	i	i	?
O=C(Nc1nc(-c2cccs2)c(-c2cccs2)s1)C1CCCC1	nt	i	i	14.1µM
SMILES	FUS yeast rescue	Abeta rescue	aSyn rescue	TDP-43 yeast inh
COc1ccc(F)cc1S(=O)(=O)NCCc1csc(-c2ccc(Cl)cc2)n1	?	i	nt	?
COc1ccc(C(CNC(=O)c2oc3ccc(C)cc3c2C)N2CCOCC2)cc1 (stereo not given)	i	i	nt	i
CC(C)c1ccc(NC(=O)CN2C(=O)COc3ccc(S(=O)(=O)N4CCCCC4)cc32)cc1	i	i	nt	i
COc1cccc(-c2cnc3c(NC=O)cc(-c4ccccc4Oc4ccccc4)cn23)c1	?	i	?	35.5µM
COc1cc(C)c(S(=O)(=O)N2CCCC2)cc1C	i	?	14µM	i
N/C(=N\OC(=O)c1cnn(-c2ccccc2)c1C(F)(F)F)c1cc(C(F)(F)F)cc(C(F)(F)F)c1	i	i	i	i
Cc1ccc(NC(=O)CCCc2nnc3n(C)c(=O)c4sccc4n23)cc1F	i	i	nt	i
Cc1ccccc1CN1CCCCC(NC(=O)c2ccc(N(C)C)cc2)C1=O (stereo not given)	i	nt	nt	nt
COC(=O)[C@H]1C[C@@]2(n3ccc4ccccc43)c3ccccc3N[C@H]2N1	i	nt	nt	nt
COc1ccc(F)cc1-c1cc(NC(C)=O)c2ncc(-c3cccc(C(F)(F)F)c3)n2c1	?	?	?	22.4µM
COc1cc(OC)c(NC(=O)C(NS(=O)(=O)c2cccc3nsnc23)c2ccccc2)cc1Cl (stereo not given)	22µM	i	nt	i
COc1ccc(OCCn2c(C(C)Oc3ccccc3)nc3ccccc32)cc1 (stereo not given)	i	?	nt	20µM
COC(=O)C[C@H]1C=C[C@H](NC(=O)Cc2ccccc2)[C@@H](CO)O1	i	i	3.55µM	i
CN(C)c1cc(-c2ccc(C#N)cc2)oc(=O)c1Cl	i	i	i	i
Cc1ccc(Cn2c(Cc3ccccc3)nc3ccccc32)cc1	i	i	i	i
C=CCN1C(=O)[C@H](CC(=O)NCc2cccs2)[C@@]2(C(=O)OCC)CCCC=C12	i	nt	nt	nt
COc1ccc(N2CCN(C(=O)c3ccc4c(=O)n5c(nc4c3)CCCCC5)CC2)cc1	i	i	i	i
Cc1ccc(Sc2c([N+](=O)[O-])c(=O)n(C)c3ccccc23)cc1	i	i	i	i
COc1ccccc1CNC(=O)N1CCN(Cc2nc3ccccc3c(=O)[nH]2)CC1	i	nt	nt	nt
CCn1c(=O)n(CC)c2cc(N3CCCCC3)c(NC(=O)Nc3ccccc3Cl)cc21	i	i	nt	i
C[C@H](CO)N1C[C@H](C)[C@@H](CN(C)S(=O)(=O)c2ccc(Cl)cc2)Oc2ccc(NS(=O)(=O)c3ccccc3)cc2CC1=O	10µM	i	i	i
COc1ccc(OCc2nnnn2-c2ccccc2)cc1	i	i	i	i
COc1cccc(N2CCN(c3cnc4ccccc4n3)CC2)c1	i	i	i	35µM
COc1ccc(N(CC(=O)Nc2ccc(Cl)cc2C)S(=O)(=O)c2ccccc2)c(OC)c1	?	i	nt	i
CCCCOC(=O)Nc1cccc(C(C)=O)c1	i	i	i	11.2µM
Cc1cccc(Cn2c(C(C)O)nc3ccccc32)c1 (stereo not given)	i	i	i	i
Cc1ccc2c(c1)N(C(=O)CCC(=O)NCCCN(C)Cc1ccccc1)CCO2	i	i	i	i
Cc1ccc(Nc2nc(CSc3nnnn3-c3ccccc3)cs2)cc1	i	i	i	14µM
